The record followed here is PubChem BioAssay (EPA / NIEHS).

Results filed as inconclusive are left out. The source made the active and inactive calls. How the source made its calls: active means hit-call score of the fitted dose curve at least 0.9, where 1 is the maximum; inconclusive means response in the unintended direction; inactive means score below 0.9.

In experiment [1] the target is human Ephrin type-A Receptor 1 (EphA1), EPHA1 (gene 2041) (UniProt P21709). As to the kind of experiment: NVS_ENZ_hEphA1: NovaScreen (NVS) Enzymatic Assay for human Ephrin type-A Receptor 1 (EphA1) (AID 2283158).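 Further: activity is signal loss versus DMSO meaning EphA1 kinase inhibition.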 In short, it runs like this: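 Chemicals first tested in duplicate at 25 uM against recombinant EphA1 with a fluorescent substrate; those passing threshold went to singleton dose-response topping at 50 uM. Activity read 1 h later as mobility-shift fluorescence, loss of signal relative to DMSO.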
Chain of human Ephrin type-A Receptor 1 (EphA1), EPHA1 (gene 2041) (P21709 whole entry, looked up): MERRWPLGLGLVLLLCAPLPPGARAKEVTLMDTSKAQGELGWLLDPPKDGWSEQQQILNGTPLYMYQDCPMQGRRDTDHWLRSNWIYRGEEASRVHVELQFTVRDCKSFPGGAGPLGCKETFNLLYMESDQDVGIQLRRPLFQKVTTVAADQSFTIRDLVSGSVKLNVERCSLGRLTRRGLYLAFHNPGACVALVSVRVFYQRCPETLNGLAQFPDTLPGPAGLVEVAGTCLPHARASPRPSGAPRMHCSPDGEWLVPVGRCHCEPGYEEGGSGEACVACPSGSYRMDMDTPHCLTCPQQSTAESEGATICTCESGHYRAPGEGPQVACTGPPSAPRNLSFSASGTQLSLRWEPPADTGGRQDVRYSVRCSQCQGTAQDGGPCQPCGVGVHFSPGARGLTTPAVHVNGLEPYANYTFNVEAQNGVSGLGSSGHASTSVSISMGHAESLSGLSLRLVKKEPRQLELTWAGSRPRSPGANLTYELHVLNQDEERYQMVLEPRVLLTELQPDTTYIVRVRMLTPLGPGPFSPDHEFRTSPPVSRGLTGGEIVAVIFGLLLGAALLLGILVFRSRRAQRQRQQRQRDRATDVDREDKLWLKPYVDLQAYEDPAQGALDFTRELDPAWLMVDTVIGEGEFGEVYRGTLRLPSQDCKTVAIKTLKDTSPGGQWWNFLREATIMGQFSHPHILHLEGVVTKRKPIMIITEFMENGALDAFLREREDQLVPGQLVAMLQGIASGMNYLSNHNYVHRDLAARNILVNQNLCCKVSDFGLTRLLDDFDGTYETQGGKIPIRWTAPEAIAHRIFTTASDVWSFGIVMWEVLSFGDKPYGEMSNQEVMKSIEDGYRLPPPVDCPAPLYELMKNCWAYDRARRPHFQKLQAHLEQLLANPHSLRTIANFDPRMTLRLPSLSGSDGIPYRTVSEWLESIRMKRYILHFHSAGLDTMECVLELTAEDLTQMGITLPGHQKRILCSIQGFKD

The target in experiment [2] is Cytochrome P450 2C19 (Homo sapiens) (UniProt P33261). As to the kind of experiment: NVS_ADME_hCYP2C19: NovaScreen (NVS) CYP450-related Enzyme Activity (ADME) Assay for human CYP2C19 (AID 2283113).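 Further: potency for inhibition seen as loss of fluorescent signal.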 In a few lines: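 Fluorescence intensity was measured 1 hour after chemicals were added to insect-cell-derived recombinant CYP2C19 with fluorogenic substrate. Decreased signal versus acetonitrile control was taken as reduced enzyme activity; initial testing used 10 uM in duplicate.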

Experiment [3] has as its target human Caspase 5 (CASP5), CASP5 (gene 838) (UniProt P51878). As to the kind of experiment: NVS_ENZ_hCASP5: NovaScreen (NVS) Enzymatic Assay for human Caspase 5 (CASP5) (AID 2283137). In short, it runs like this:
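Loss of fluorescent signal versus DMSO scored for E. coli-derived human CASP5 cleaving a fluorescent substrate, 2 h post-dosing; compounds first tested at 25 uM in duplicate, hits rerun in concentration series with 50 uM top concentration.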

The target of experiment [4] is human Dual Specificity Protein Phosphatase 3 (DUSP3), DUSP3 (gene 1845) (UniProt P51452). The experiment in a line: NVS_ENZ_hDUSP3: NovaScreen (NVS) Enzymatic Assay for human Dual Specificity Protein Phosphatase 3 (DUSP3) (AID 2283152). In a few lines: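 Cell-free fluorescence-intensity enzyme activity assay with recombinant protein and substrate; loss of signal fitted relative to DMSO baseline. Primary screen in duplicate at 25 uM, actives then run in concentration series; measured 0 h after dosing.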
Chain of human Dual Specificity Protein Phosphatase 3 (DUSP3), DUSP3 (gene 1845) (P51452 whole entry, looked up): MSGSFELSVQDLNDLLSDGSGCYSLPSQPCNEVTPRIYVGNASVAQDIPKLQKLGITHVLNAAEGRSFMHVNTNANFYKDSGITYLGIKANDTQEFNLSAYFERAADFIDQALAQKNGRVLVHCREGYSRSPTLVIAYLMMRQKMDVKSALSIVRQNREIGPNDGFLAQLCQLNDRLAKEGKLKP

Experiment [5] addresses human Esterase Plasma (ES), BCHE (gene 590) (UniProt P06276). As to the kind of experiment: NVS_ENZ_hES: NovaScreen (NVS) Enzymatic Assay for human Esterase Plasma (ES) (AID 2283157). In short, it runs like this:
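Screening ran at 25 uM in duplicate, followed by singleton concentration series reaching 50 uM for actives. Human plasma protein, colorimetric detection, 0.25 h exposure, DMSO negative control.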

Experiment [6] has as its target human CYP2D6, CYP2D6 (gene 1565) (UniProt P10635). As to the kind of experiment: NVS_ADME_hCYP2D6: NovaScreen (NVS) CYP450-related Enzyme Activity (ADME) Assay for human CYP2D6 (AID 2283107). In a few lines:
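Insect-cell recombinant enzyme + fluorogenic substrate, cell-free; 1 h incubation; fluorescence intensity readout. Acetonitrile = neg. ctrl/baseline. Single-point 10 uM, duplicate; follow-up concentration series.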

Experiment [7] deals with human Matrix Metalloproteinase-9 (MMP9), MMP9 (gene 4318) (UniProt P14780). The experiment in a line: NVS_ENZ_hMMP9: NovaScreen (NVS) Enzymatic Assay for human Matrix Metalloproteinase-9 (MMP9) (AID 2283190).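 Further: cell-free recombinant MMP9 protease activity read by fluorescent substrate signal; active means inhibition seen as loss of fluorescence signal versus DMSO.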 In short, it runs like this:
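Cell-free recombinant MMP9 enzyme activity measured by fluorescence intensity 1 h after dosing. Primary screen in duplicate at 25 uM, actives followed in concentration series; loss of signal relative to DMSO.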

The target in experiment [8] is sheep Cyclooxygenase-1 (Cox1), PTGS1 (gene 443551) (UniProt P05979). As to the kind of experiment: NVS_ENZ_oCOX1: NovaScreen (NVS) Enzymatic Assay for sheep Cyclooxygenase-1 (Cox1) (AID 2283239).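 Further: actives reduce cyclooxygenase activity so potencies are for inhibitors.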 In a few lines: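 Absorbance read-out of cyclooxygenase activity in a cell-free preparation from sheep seminal vesicles, taken 0.66 hour after dosing. Initial testing was in duplicate at 25 uM, and confirmatory testing was run in concentration series.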
Chain of sheep Cyclooxygenase-1 (Cox1), PTGS1 (gene 443551) (P05979 whole entry, looked up): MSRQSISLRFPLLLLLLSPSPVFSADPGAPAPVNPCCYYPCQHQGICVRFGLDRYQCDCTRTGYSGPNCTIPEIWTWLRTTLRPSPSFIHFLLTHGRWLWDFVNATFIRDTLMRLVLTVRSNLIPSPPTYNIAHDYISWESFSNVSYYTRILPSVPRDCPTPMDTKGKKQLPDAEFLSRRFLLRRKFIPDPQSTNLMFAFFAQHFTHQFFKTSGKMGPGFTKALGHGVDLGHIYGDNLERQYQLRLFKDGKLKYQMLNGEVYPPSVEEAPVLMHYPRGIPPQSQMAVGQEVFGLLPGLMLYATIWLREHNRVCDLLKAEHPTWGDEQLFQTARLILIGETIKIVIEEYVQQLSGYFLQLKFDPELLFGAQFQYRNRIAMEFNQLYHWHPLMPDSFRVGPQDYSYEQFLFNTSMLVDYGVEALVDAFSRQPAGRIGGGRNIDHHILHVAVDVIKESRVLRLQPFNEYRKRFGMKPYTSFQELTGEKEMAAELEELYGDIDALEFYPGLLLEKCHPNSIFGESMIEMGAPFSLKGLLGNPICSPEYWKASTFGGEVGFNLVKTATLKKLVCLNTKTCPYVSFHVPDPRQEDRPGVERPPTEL

Experiment [9] addresses Cytochrome P450 3A4 (Homo sapiens) (UniProt P08684). As to the kind of experiment: NVS_ADME_hCYP3A4: NovaScreen (NVS) CYP450-related Enzyme Activity (ADME) Assay for human CYP3A4 (AID 2283110). In a few lines:
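Activity is derived from decreased fluorescence intensity relative to acetonitrile, measured 0.33 hour after dosing insect-cell-expressed CYP3A4 in a cell-free format. Screening used 10 uM in duplicate before concentration-response follow-up.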

The target of experiment [10] is human Phosphodiesterase 10 (PDE10), PDE10A (gene 10846) (UniProt Q9Y233). As to the kind of experiment: NVS_ENZ_hPDE10: NovaScreen (NVS) Enzymatic Assay for human Phosphodiesterase 10 (PDE10) (AID 2283195). In short, it runs like this:
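Readout is fluorescence intensity following electrophoretic mobility-shift separation, 1 h after dosing of isolated PDE10A protein. Hits meeting a preset threshold at 25 uM went to concentration series (max 50 uM), analysed relative to DMSO.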

The target in experiment [11] is human Phosphoinositide 3-kinase alpha (PI3Ka), PIK3CA (gene 5290) (UniProt P42336). The experiment in a line: NVS_ENZ_hPI3Ka: NovaScreen (NVS) Enzymatic Assay for human Phosphoinositide 3-kinase alpha (PI3Ka) (AID 2283196). In a few lines: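 Recombinant human PI3Kα with fluorescent substrate, 1 h, product separated by electrophoretic mobility shift; 25 uM duplicate screen, hits (e.g., 30% inhibition) retested singly up to 50 uM; loss of signal vs DMSO.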
Chain of human Phosphoinositide 3-kinase alpha (PI3Ka), PIK3CA (gene 5290) (P42336 whole entry, looked up): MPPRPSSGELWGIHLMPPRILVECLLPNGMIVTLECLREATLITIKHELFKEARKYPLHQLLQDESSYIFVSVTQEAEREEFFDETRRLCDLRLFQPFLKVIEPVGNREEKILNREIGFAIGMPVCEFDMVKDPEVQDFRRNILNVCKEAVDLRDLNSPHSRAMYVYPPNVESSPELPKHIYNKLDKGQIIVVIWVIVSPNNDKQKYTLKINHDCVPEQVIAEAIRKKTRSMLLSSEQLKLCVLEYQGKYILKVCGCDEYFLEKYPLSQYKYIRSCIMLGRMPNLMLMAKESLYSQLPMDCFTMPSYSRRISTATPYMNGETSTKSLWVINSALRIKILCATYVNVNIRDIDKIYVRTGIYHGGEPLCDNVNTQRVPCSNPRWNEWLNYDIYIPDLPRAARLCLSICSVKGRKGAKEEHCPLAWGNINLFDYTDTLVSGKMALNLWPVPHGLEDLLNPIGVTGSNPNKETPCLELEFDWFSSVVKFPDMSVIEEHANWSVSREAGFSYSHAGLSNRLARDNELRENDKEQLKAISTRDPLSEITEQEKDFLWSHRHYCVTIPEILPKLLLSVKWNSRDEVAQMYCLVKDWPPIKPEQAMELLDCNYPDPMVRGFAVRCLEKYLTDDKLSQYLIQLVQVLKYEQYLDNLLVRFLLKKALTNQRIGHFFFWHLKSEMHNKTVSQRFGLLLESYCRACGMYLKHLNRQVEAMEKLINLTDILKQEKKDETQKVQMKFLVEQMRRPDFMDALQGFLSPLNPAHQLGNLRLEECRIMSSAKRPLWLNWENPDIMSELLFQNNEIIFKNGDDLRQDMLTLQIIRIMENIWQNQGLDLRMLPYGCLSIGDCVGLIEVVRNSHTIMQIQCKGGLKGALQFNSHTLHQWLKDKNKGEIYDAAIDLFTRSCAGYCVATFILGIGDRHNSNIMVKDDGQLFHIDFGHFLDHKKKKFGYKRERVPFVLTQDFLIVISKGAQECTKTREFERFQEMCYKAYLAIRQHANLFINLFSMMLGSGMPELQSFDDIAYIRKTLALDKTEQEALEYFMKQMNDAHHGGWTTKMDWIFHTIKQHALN

Experiment [12] has as its target rat CYP2C11, Cyp2c11 (gene 29277) (UniProt P08683). The experiment in a line: NVS_ADME_rCYP2C11: NovaScreen (NVS) CYP450-related Enzyme Activity (ADME) Assay for rat CYP2C11 (AID 2283118). In short, it runs like this: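 Screened first at 10 uM in duplicate, hits followed by concentration-response. Recombinant rat enzyme activity monitored by fluorescence 0.33 h post-dosing, normalised to acetonitrile negative control.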

In experiment [13] the target is human Beta-secretase (BACE), BACE1 (gene 23621) (UniProt P56817). As to the kind of experiment: NVS_ENZ_hBACE: NovaScreen (NVS) Enzymatic Assay for human Beta-secretase (BACE) (AID 2283140).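 Further: hits are inhibitors that reduce fluorescent substrate signal versus DMSO.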 In a few lines:
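Enzyme from SF9 cells was incubated 1 hour with compound and fluorogenic substrate, activity read by fluorescence. Single-concentration duplicates at 25 uM preceded concentration-response follow-up; fitting relative to DMSO baseline.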

Chain of human Caspase 5 (CASP5), CASP5 (gene 838) (P51878 whole entry, looked up): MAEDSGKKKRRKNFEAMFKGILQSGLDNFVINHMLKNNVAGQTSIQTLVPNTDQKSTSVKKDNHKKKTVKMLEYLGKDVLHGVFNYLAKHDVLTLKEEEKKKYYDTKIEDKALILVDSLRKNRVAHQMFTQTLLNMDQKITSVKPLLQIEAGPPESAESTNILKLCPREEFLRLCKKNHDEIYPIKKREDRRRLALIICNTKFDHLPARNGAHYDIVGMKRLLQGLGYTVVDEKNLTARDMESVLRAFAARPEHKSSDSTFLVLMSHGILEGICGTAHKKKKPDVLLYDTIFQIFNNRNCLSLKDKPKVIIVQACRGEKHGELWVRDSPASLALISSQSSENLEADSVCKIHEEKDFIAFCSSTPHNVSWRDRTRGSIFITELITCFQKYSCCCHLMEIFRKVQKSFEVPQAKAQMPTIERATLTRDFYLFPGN
Chain of human Phosphodiesterase 10 (PDE10), PDE10A (gene 10846) (Q9Y233 whole entry, looked up): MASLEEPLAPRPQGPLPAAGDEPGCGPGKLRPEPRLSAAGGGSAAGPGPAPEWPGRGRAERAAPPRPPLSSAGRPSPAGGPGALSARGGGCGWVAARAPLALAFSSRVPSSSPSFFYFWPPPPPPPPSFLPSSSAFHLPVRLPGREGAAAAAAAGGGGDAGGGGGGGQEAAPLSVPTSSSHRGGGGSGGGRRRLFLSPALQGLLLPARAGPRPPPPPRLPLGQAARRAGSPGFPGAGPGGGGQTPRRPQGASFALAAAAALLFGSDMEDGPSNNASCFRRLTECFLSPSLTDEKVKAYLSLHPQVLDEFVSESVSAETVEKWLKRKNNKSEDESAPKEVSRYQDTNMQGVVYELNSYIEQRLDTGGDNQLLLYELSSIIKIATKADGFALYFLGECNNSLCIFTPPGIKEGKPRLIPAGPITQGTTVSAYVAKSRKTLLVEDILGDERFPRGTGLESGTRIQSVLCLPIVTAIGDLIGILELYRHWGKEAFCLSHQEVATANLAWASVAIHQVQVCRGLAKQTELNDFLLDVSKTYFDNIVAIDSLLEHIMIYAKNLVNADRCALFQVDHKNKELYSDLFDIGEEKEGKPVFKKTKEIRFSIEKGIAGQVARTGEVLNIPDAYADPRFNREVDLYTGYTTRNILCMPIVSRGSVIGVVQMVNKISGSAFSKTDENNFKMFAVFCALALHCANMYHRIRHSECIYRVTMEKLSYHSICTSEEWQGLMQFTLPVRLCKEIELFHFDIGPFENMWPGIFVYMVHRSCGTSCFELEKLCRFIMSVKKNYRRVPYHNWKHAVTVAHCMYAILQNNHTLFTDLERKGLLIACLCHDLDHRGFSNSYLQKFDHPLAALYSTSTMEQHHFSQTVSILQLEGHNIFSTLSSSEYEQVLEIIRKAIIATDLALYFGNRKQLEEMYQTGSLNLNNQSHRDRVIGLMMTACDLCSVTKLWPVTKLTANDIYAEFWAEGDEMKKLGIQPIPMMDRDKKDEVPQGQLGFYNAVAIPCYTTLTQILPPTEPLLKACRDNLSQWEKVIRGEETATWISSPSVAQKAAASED
Chain of human Matrix Metalloproteinase-9 (MMP9), MMP9 (gene 4318) (P14780 whole entry, looked up): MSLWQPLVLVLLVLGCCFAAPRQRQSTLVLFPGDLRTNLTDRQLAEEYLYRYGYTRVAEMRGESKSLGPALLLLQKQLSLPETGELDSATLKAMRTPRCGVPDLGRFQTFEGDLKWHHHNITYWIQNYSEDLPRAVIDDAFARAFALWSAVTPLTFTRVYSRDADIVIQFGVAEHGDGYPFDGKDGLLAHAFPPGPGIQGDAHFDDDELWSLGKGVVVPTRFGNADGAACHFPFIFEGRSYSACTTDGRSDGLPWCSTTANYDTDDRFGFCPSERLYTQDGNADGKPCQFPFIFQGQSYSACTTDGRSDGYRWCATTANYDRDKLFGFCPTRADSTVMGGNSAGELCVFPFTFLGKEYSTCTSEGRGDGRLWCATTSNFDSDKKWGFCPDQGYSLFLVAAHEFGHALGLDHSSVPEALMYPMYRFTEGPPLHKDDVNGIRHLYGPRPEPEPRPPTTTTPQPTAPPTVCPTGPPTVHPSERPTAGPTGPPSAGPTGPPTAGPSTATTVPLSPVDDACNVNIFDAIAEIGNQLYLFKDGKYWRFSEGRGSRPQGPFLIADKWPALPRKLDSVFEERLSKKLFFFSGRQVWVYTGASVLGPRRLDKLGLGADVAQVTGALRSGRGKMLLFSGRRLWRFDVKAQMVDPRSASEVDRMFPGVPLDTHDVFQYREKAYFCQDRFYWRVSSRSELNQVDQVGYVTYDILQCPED

As to `Nc1ncnc2nc[nH]c12`, the outcome in experiment [1] was inactive.
Broadly, the AC50 is the midpoint of the concentration-response curve, whichever way the signal moves. For `C=CC(=O)OCCCCCCCC(C)C`, the AC50 in [2] was 1.67 µM (active). The call in experiment [1] was inactive.
Take `Fc1ccc(Br)cc1`: the outcome in experiment [3] and in [5] was inactive. Further, in experiment [4], the half-maximal activity concentration (AC50) is 13.7 µM (active).
`CC/C=C\CCOC(=O)c1ccccc1O`: the compound was classed as inactive in experiment [1].
Turning to `CCc1occc(=O)c1O`, the results for the AC50 in experiment [6], in [7] and in experiment [8] were 3.97 µM (active), 6.98 µM (active) and 0.243 µM (active), respectively.
Regarding `CC1=C(O)C(=O)C(C)O1` (stereo unspecified), the compound was classed as inactive in experiment [9], in experiment [1] and in [8].
With `Cc1cc(C)n(CO)n1`, the compound was called inactive in experiment [6]. Also, the AC50 in experiment [2] is 4.01 µM (active).
In the case of `CC(=O)OC(C)c1ccccc1` (stereo unspecified), the outcome in experiment [1], in [10], in experiment [11] and in experiment [8] was inactive.
Consider `CCOC(=O)C1=NOC(c2ccccc2)(c2ccccc2)C1`, for which the AC50 in [2] is 1.8 µM (active); in experiment [7] it was 2.32 µM (active). Further, the result in [12] and in [3] was inactive.
Consider `O=C(Oc1ccccc1)c1ccccc1C(=O)Oc1ccccc1`, for which the outcome in experiment [1] was inactive. Further, the AC50 in experiment [7] is 9.17 µM (active).
For `CCOc1ccc(NC(N)=O)cc1`, in experiment [1], the call was inactive.
As to `CCCCCC1=CCCC1=O`, the result in experiment [1] and in experiment [10] was inactive. Also, the half-maximal activity concentration (AC50) in [8] is 25 µM (active).
`COC(OC)(C(=O)c1ccccc1)c1ccccc1`: the AC50 in [13] is 43.1 µM (active). In addition, the compound was called inactive in [1] and in [8].
`CCOC(=O)/C=C\C(=O)OCC`: in experiment [3], the compound was classed as inactive. Besides, in experiment [4], the concentration at half-maximal activity (AC50) is 14.7 µM (active).
Regarding `CCCCOCCOCCOC(C)=O`, the compound was called inactive in [1], in [10] and in [11]. Further, in experiment [7], the AC50 is 1.23 µM (active).
Turning to `C=CCCCCCCCCC=O`, the AC50 was 13.1 µM (active) in [13] and 5.07 µM (active) in [7]. Also, the compound was classed as inactive in experiment [8].
